Experimental data as given in PubChem BioAssay.
The source made the active and inactive calls. The rule behind the calls is not given here.

Molecular target: Pantothenate synthetase (Mycobacterium tuberculosis (strain ATCC 25618 / H37Rv)) (UniProt P9WIL5)
Experiment: Coupled enzyme confirmation of inhibitors against recombinant Mtb PanC (AID 375);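 note: 0% = full reaction with vehicle and 100% = no enzyme background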
Details: coupled enzyme assay; at 10 µM, hits give high values

Sequence of Pantothenate synthetase (Mycobacterium tuberculosis (strain ATCC 25618 / H37Rv)) (P9WIL5 whole entry, looked up): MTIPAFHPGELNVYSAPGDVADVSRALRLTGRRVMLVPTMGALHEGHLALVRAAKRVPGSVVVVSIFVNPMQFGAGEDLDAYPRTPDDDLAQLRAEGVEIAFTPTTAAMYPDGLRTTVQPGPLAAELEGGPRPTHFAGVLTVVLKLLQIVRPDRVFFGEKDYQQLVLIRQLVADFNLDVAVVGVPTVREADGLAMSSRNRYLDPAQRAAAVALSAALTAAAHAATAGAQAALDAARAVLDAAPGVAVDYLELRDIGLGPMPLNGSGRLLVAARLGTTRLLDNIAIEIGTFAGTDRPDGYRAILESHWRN

Structure (SMILES) | inhibition
Cn1c(=O)c2c(nc(NCc3ccccc3)n2CCCc2ccccc2)n(C)c1=O | 0% (inactive)
CN(C(=O)c1cc2sccc2n1C)C1CCCCC1 | 6% (inactive)
O=C(c1cnn2c(C(F)F)cc(-c3ccccc3)nc12)N1CCN2CCCC2C1 (configuration not stated) | 0% (inactive)
CCn1cc(C2Nc3ccccc3C(=O)N2O)c(C)n1 (configuration not stated) | 0% (inactive)
COc1cc(-c2nn3c(-c4cccnc4)nnc3s2)cc(OC)c1OC | 6% (inactive)
CN(C(=O)c1ccccn1)c1nnc(-c2cccnc2)s1 | 6% (inactive)
Cc1nc(SCc2ccc(Br)cc2)[nH]c(=O)c1C | 0% (inactive)
O=C(CCNS(=O)(=O)c1cccs1)Nc1ccccc1F | 3% (inactive)
COc1ccc(NC(=O)CSc2ccccn2)cc1OC | 0% (inactive)
O=C(NCCCN1CCN(c2cccc(Cl)c2)CC1)c1ccc(N2CCCC2=O)cc1 | 1% (inactive)
COc1cc(C(=O)N2CCN(C(=O)CC(C)C)CC2)cc(OC)c1OC | 0% (inactive)
CN(C#N)c1nc(N2CCOCC2)nc(N2CCOCC2)n1 | 1% (inactive)
C=CCn1c(SCc2cccc(C#N)c2)nnc1-c1ccccc1O | 0% (inactive)
O=C1C2C3C=CC(C3)C2C(=O)N1Cc1ccccc1 (configuration not stated) | 6% (inactive)
CC1(C)S[C@@H]2[C@H](NC(=O)[C@H](C(=O)O)c3ccsc3)C(=O)N2[C@H]1C(=O)O | 5% (inactive)
CCOc1cccc(C(=O)N2CCCCC2c2cccnc2)c1 (configuration not stated) | 0% (inactive)
Nc1ccc(-n2c(N)c(C(=O)NCc3ccc4c(c3)OCO4)c3nc4ccccc4nc32)cc1 | 14% (inactive)
